Each structure is given as a SMILES string. This is part of a sample that, as a whole, favours compounds with a hit. Of some 83,000 tested, about 20% had one in any assay.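 For each line, cells grew in 96-well plates with the test compound present at a single concentration for 48 hours.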 A number with no mark means an inactive call. Active and inactive are the calls of the source.

The assay has as its system BT-549 breast. The assay can be described thus: NCI-60 one-dose screen, 48 h (100 = growth as untreated, 0 = no growth, -100 = all killed). To be noted: 10 µM unless noted. On the procedure:
Growth inhibition of the BT-549 human tumor cell line is measured as a screen for anti-cancer activity. Cells are grown in 96 well plates and exposed to the test compound for 48 hours. Compounds are tested at a single concentration, which is 10^-5 M for most compounds. The reported endpoint is percent growth (GI% or GIPRCNT), where numbers from 0 - 100% represent growth inhibition, and numbers from -100% - 0 represent cell death. For example, a value of 40 represents 60% growth inhibition. A value of 0 means no net growth occurred over the course of the experiment. A value of -40 indicates 40% of cells at the beginning of the experiment died by the end of the experiment. A value of -100 means all cells are dead at the end of the experiment.
NCI-60 Human Tumor Cell Lines Screen was performed using the standard one-dose NCI protocol, which is described in more detail at https://dtp.cancer.gov/discovery_development/nci-60/default.htm.
Compounds with GIPRCNT values below 10 were considered active. Activity score was based on GIPRCNT using the following formula: […]
Score is 0 for GIPRCNT values of 100 or above, 50 for GIPRCNT values of 0, and 100 for GIPRCNT values of -100.
As for `O=[N+]([O-])c1cccc(-c2cc(-c3cc(Br)ccc3O)[nH]n2)c1`, the growth was 24.1%.

With `O=C1Nc2ccc(Br)cc2C1=N/C=c1\[nH]c(=O)/c(=C/c2ccc(Cl)cc2)s1`, the growth was 99.8%.

Consider `O=C(CSc1nc(-c2ccc(Cl)cc2)cn1-c1ccc(Cl)cc1)c1ccc(Br)cc1`, for which the growth was 94.1%.

`CNC(=O)Cc1nc(-c2cccc(NS(=O)(=O)c3c(F)cccc3F)c2F)c(-c2ccnc(Nc3ccccc3)n2)s1`: the growth is 103%.

In the case of `CCN1C(=S)N(CC)C2Nn3c(s/c(=C4\C(=O)N(C)c5ccccc54)c3=O)=NC21` (stereo not given), the growth was 74.7%.

As for `O=c1[nH]c(-c2cn(-c3ccc(Cl)cc3)nn2)nc2ccccc12`, the growth was 79.6%.

For `CCCCCCCC/C=C\CCCCCCCCOc1ccccc1CCOP(=O)(O)OCC[N+](C)(C)C`, the growth is 88.3%.

As to `Cc1ccc2c(c1)C(C)Cc1c(N(C)C)ncnc1N2C` (stereo not given), the growth was 30.6%.

For `COc1cc(NCCCN=C(N)NC(N)=NC(C)C)c2ncccc2c1`, the growth is 65.1%.

For `Nc1cccc2c1CN(C1CCC(=O)NC1=O)C2=O` (stereo not given), the growth is 105%.

`COc1ccc(-c2nc(-c3nc4ccc(F)cc4[nH]3)cc3c2[nH]c2ccccc23)cc1`: the growth is 41.8%.

Take `CC/C=C\C[C@H]1C/C=C2/C(=O)C(Cl)=C[C@@H]2C/C=C\CCCC(=O)O1`: the growth is -75% (active).

As to `Oc1ccc(N=Cc2ccccc2)cc1`, the growth is 70.7%.

`CCN1C(=O)N[C@H]2[C@@H]3NC(=O)c4ccc(Cl)n4[C@@H]3C[C@]21O`: the growth was -23.4% (active).

As for `CCOC(=O)c1cc(/C(=N\O)c2cc(OC)c(OC)c(OC)c2)n2c(C)cccc12`, the growth was 19.4%.

Turning to `Cc1cc(N/C=c2\sc3ncnn3c2=O)no1`, the growth was 104%.

On to `COC(=O)CC/C(C)=N\Nc1ccc([N+](=O)[O-])cc1`, for which the growth was 89.1%.

With `Cc1ccc(-c2csc3nc(C)c(CCCl)c(=O)n23)cc1`, the growth is 119%.

Take `O=c1cc(C2NCCc3c2[nH]c2ccccc32)c2c(ccc3ccccc32)o1` (stereo not given): the growth was 82%.

Take `Cc1nc(Nc2cccnc2)sc1C(=O)/C=C/c1ccc(F)cc1`: the growth was 1.57% (active).

Consider `COc1ccc2c(c1)C(C)Cc1c(N(C)C)ncnc1N2C` (stereo not given), for which the growth is 17.7%.

In the case of `COc1ncc(-c2ccc3ncnc(Nc4cccc(Cl)c4)c3c2)cc1N(S(C)(=O)=O)S(C)(=O)=O`, the growth was 78.1%.

For `CSc1nc(-c2cc3ccccc3o2)cc(-c2ccc(Cl)cc2)c1C#N`, the growth was 115%.

Regarding `CCn1cc(C(=O)O)c(=O)c2cc(F)c(N3CCN(S(=O)(=O)c4c(C)cc(C)cc4C)CC3)cc21`, the growth is 73.7%.

For `CC/C(=C(\c1ccc(O)cc1)c1ccc(OCCN(C)CCN(C)C(=O)CCC(=O)c2c(C)[nH]c(/C=C3\N=C(c4ccc[nH]4)C=C3OC)c2C)cc1)c1ccccc1`, the growth is 103%.

With `COc1ccc(-n2cnc3c(sc4ncc(Cl)cc43)c2=O)cc1`, the growth was 94.9%.

As for `COc1ccc(-c2nc3sccn3c2-c2ccnc(NCCCNS(=O)(=O)c3ccc(C)cc3)n2)cc1`, the growth is 42.5%.

With `CCCCC(N)(C(=O)O)C1CCCC1` (stereo not given), the growth was 103%.

With `COc1cc(C(=O)OCCCCCCCCCCC[P+](c2ccccc2)(c2ccccc2)c2ccccc2)ccc1O`, the growth was -60.8% (active).

For `COc1cccc(NC(=O)Cn2cc3c(=O)oc4ccccc4c3n2)c1`, the growth is 94.5%.

With `COc1ccc([N+](=O)[O-])c(/C=C/C(=O)c2ccccn2)c1`, the growth is 94.2%.

Consider `O=C(C[N+](=O)[O-])c1ccc(Cl)cc1`, for which the growth is 102%.

As for `CCCCCCc1nc2c(c(C)nn2-c2ccccc2)c2c1CCCCC2`, the growth is 113%.

`OC1CC2c3ccccc3C1c1ccccc12` (stereo not given): the growth is 108%.

Take `O=C(/C=C/CN1CCCCC1)Nc1cc2c(Nc3ccc(F)c(Cl)c3F)ncnc2cc1OCCOC(F)F`: the growth was 18.3%.

Take `O=C(c1ccncc1)N1N=C(c2ccc(Cl)cc2)CC1c1c[nH]c2ccccc12` (stereo not given): the growth was 92.8%.

`O=S(=O)(c1ccccc1)n1ccc(-c2ccc3c(c2)CCO3)n1`: the growth was 96%.

In the case of `O=C(O)c1cccc([N+](=O)[O-])c1/C=C/c1ccccc1`, the growth is 106%.

On to `O=C(O)C(=Cc1c2ccccc2cc2ccccc12)C(=O)O`, for which the growth is 105%.

For `CNC(C)=O`, the growth is 76.3%.

The record behind these values is PubChem BioAssay (NCI).
